According to PubChem BioAssay (EPA / NIEHS):
The source made the active and inactive calls. The calls were made as follows: active = hit-call score of the fitted dose curve at least 0.9, where 1 is the maximum; inactive = score below 0.9.

Read-out: DNA damage-inducible transcript 3 (DDIT3), DDIT3 (gene 1649)
Assay: LTEA_HepaRG_DDIT3: Life Technologies and Expression Analysis (LTEA) Assay for DNA damage-inducible transcript 3 (DDIT3) using HepaRG (AID 2283488)
Conditions: mRNA level, 48 h; actives raise or lower the signal
Experimental: LTEA_HepaRG is a cell based, multiplexed-readout assay that uses HepaRG, a human liver cell line, with measurements taken at 48 hours after chemical dosing on a 96-well plate.LTEA_HepaRG_DDIT3 is one of 102 assay component(s) measured in the LTEA HepaRG cell culture assay. It is a marker of Oxidative Stress.Data from the assay component LTEA_HepaRG_DDIT3 was analyzed into 1 endpoint. This assay endpoint, LTEA_HepaRG_DDIT3, was analyzed with bidirectional fitting relative to DMSO as the negative control and baseline of activity. Using a type of inducible reporter, measures of mRNA induction for gain or loss-of-signal activity can be used to understand regulation of transcription factor activity. To generalize the intended target to other relatable targets, this assay endpoint is annotated to the dna binding intended target family, where the subfamily is basic leucine zipper.
A total of 1060 chemcials from the ToxCast library were tested in eight-point concentration-response experiments. Cell culture and cytotoxicity assays were conducted at Thermo Fisher Scientific's Custom Services facility (Madison, WI). A single lot of human HepaRG cells (Thermo Fisher Scientific, Frederick, MD) was used for the cell culture experiments. 96-well format collagen type I coated plates of human HepaRG cells were prepared using established methods. Briefly, cryopreserved HepaRG cells were thawed, plated at a density of approximately 100,000 cells/well in HepaRG Thaw, Plate, and General Purpose media (HPRG770, Thermo Fisher Scientific), and incubated for 48 hours. 0.5% DMSO was selected as vehicle control to balance the requisite need of DMSO in HepaRG cultures to maintain differentiation (for example, baseline metabolism, proportions of hepatocytes vs. cholangiocytes), while enabling further hepatic receptor pathway activation (for example, PXR and CAR) in response to chemical exposure. 48 hours after plating, the culture medium was replaced with HepaRG Serum-Free Incudtion Media. Cells were exposed to each test chemical in duplicate and maintained in CO2 incubators for another 48 hours. Chemical plates were thawed to room temperature and 200x concentrations of treatment groups were prepared. 8-point conentration-reponse curves were made with the highest exposure at 100 uM, followed by half-log dilutions, all in 0.5% DMSO. Each test plate contained variouse controls, induction positive controls (1mM phenobarbital), cytotoxicity positive controls ([…] aflatoxin B1), vehicle controls (0.5% DMSO), and total lysis controls (0.5% DMSO). Cell morphology images were taken using an Essen IncuCyte FLR automated microscope, with six 96-well plates imaged in about 24 minutes. Images were captured and exported and JPEG files. Spent culture media was transfered to black-well plates for the LDH assay, and remaining media was sorted at -80 C for later use. Cells were treated with RLT buffer and frozen until shipped for gene expression analysis. Total RNA was isolated from the cell suspension in 75 uL of Buffer RLT (Qiagen, Germantown, MD 20874) by Quintiles/Expression Analysis (Durham, NC) using a custom isolation procedure. Total RNA from each plate well was transferred to a preamplification plate. Fluidigm's 96.96 Dynamic ArrayTM (Fluidigm, Amsterdam, the Netherlands) technology was used for gene expression analyses by quantitative reverse transcription polymerase chain reaction (qRT-PCR, performed by Quintiles/Expression Analysis, Durham, NC)89. Standard TaqManTM Assays (Applied Biosystems/ThermoFisher Scientific, Foster City, CA) were used to assess the expression of 93 genes selected based on their selectivity and sensitivity to important hepatic receptors known to be modulated by environmental chemicals; importance in human hepatocyte functionality; and hepatotoxicity. […]

Row | SMILES | outcome | AC50
1 | O=C(O)c1ccccc1C(=O)OCc1ccccc1 | inactive | –
2 | O=c1c(-c2ccc(O)cc2)coc2cc(O)cc(O)c12 | inactive | –
3 | Oc1ccc2ccccc2c1 | inactive | –
4 | c1ccc(C[n+]2cccc3ccccc32)cc1 | – | 30.9 µM (active)
5 | Cc1ccc(C(C)C)cc1 | inactive | –
6 | Cc1cn([C@H]2C[C@H](N=[N+]=[N-])[C@@H](CO)O2)c(=O)[nH]c1=O | inactive | –
7 | CN(C)C(=O)C1(N2CCCCC2)CCN(CC[C@@]2(c3ccc(Cl)c(Cl)c3)CN(C(=O)c3ccccc3)CCO2)CC1 | – | 17.5 µM (active)
8 | CN1C(=O)CC[C@H]1c1cccnc1 | inactive | –
9 | CC(O)CC(C)(C)O (stereo not given) | inactive | –
10 | CCCCOC(=O)c1ccc(O)cc1 | inactive | –
11 | CCCCCCCCOC(=O)c1cc(O)c(O)c(O)c1 | inactive | –
12 | O=C=NCCCCCCN=C=O | inactive | –
13 | c1ccc2ccccc2c1 | inactive | –
14 | C[C@]12CC[C@@H]3c4ccc(O)cc4CC[C@H]3[C@@H]1CCC2=O | – | 64.5 µM (active)
15 | CO[C@H]1/C=C/O[C@@]2(C)Oc3c(C)c(O)c4c(O)c(c(/C=N/N5CCN(C)CC5)c(O)c4c3C2=O)NC(=O)/C(C)=C\C=C\[C@H](C)[C@H](O)[C@@H](C)[C@@H](O)[C@@H](C)[C@H](OC(C)=O)[C@@H]1C | inactive | –
16 | O=CCCCC=O | inactive | –
17 | CC(C)(c1cc(Br)c(O)c(Br)c1)c1cc(Br)c(O)c(Br)c1 | inactive | –
18 | Cc1oc2c(NC(=O)c3c(Cl)cccc3Cl)cccc2c1C(C)(C)O | – | 33.2 µM (active)
19 | CC(C)(O)c1ccc(CNC(=O)c2cccnc2Oc2ccc3nonc3c2)cc1 | inactive | –
20 | CC1(C)NC(=O)N(c2ccc([N+](=O)[O-])c(C(F)(F)F)c2)C1=O | – | 75.7 µM (active)

Row | SMILES | outcome | AC50
21 | O=C(O)Cn1c(=O)n(Cc2ccc(Br)cc2F)c(=O)c2ccc(Cl)cc21 | inactive | –
22 | CCN(Cc1cccc(S(=O)(=O)O)c1)c1ccc(C(=C2C=CC(=[N+](CC)Cc3cccc(S(=O)(=O)O)c3)C=C2)c2ccccc2S(=O)(=O)[O-])cc1 | inactive | –
23 | O=c1ccc2ccccc2o1 | inactive | –
24 | CCCCCCCCCCCC[N+](C)(C)C | – | 78.1 µM (active)
25 | COc1ccc2cc(S(=O)(=O)N[C@H](CC(=O)N[C@H](Cc3ccc(CN4[C@H](C)CCC[C@@H]4C)cc3)C(=O)N(C)C(C)C)c3ccc4c(c3)OCO4)ccc2c1 | – | 20.4 µM (active)
26 | O=C(O)c1ccccc1-n1cc(C(=O)O)c(=O)c2cc(Nc3c(F)cc(F)cc3Cl)c(Cl)cc21 | inactive | –
27 | CC(C)(C)c1csc(-c2cc3cc(OCc4ccccc4CC(=O)O)ccc3o2)n1 | – | 22.7 µM (active)
28 | Oc1ccccc1 | inactive | –
29 | O=C1c2ccccc2C(=O)N1CCc1noc(-c2ccc(CN3CCCCCC3)s2)n1 | inactive | –
30 | CC[C@H](NC(=O)c1cc(F)ccc1NS(=O)(=O)c1cccc2cccnc12)c1ccccc1 | – | 47.8 µM (active)
31 | O=C(OCCCCCCOC(=O)c1ccccc1)c1ccccc1 | inactive | –
32 | CCCCCCCCCCCO | inactive | –
33 | CC1=CC(=O)/C(=C(/C)O)C(=O)O1 | inactive | –
34 | CCCC(=O)OCCC(C)C | inactive | –
35 | CC(=O)N1CCN(c2ccc(OC[C@H]3CO[C@](Cn4ccnc4)(c4ccc(Cl)cc4Cl)O3)cc2)CC1 | – | 12.9 µM (active)
36 | CC(C)(C)c1cc(/C=C2\SC(N)=NC2=O)cc(C(C)(C)C)c1O | – | 22.8 µM (active)
37 | NCc1cccc(C2CCN(C(=O)c3ccc(C#Cc4ccccc4F)o3)CC2)c1 | – | 75.4 µM (active)
38 | Cc1ccc2oc(CN(Cc3ccccc3)C(=O)Nc3c(F)cc(F)cc3F)c(-c3ccc(Cl)cc3)c2c1 | – | 64.3 µM (active)
39 | OC12N=C(c3ccccc3)SC1Cc1cc(Cl)ccc12 (stereo not given) | – | 2.33 µM (active)
40 | CCCCOC(=O)CC(CC(=O)OCCCC)(OC(C)=O)C(=O)OCCCC | inactive | –
